{"source": "PubChem BioAssay AID504715", "about": "(Sanford-Burnham Center for Chemical Genomics, 2011)", "biological_target": "Uracil-DNA glycosylase (Escherichia coli (strain K12)) (UniProt P12295)", "sequence (P12295 whole entry, looked up)": "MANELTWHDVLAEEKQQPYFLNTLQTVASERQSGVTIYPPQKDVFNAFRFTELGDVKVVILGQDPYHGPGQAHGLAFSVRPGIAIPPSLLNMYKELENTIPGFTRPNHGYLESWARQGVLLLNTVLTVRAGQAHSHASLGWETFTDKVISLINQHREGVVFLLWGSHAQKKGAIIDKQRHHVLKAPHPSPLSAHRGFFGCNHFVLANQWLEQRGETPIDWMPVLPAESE", "assay": "E. coli UDG inhibitors, confirmation, counter-screen for APOBEC3G inhibitor project, biochemical, single concentration, fluorescence, FAM/TAMRA oligo (AID 504715);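 also: plate controls were DMSO wells with UDG and oligo for no effect and DMSO wells lacking both for full effect; inhibitors lower the FAM signal released by uracil excision and alkaline cleavage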", "details": "UDG counterscreen, at 20 µM, stronger effect = higher value", "note": "The list shows a part of the results. Values without a mark were called inactive.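 The calls were made as follows: active = compounds giving 40% or more inhibition at 20 µM in any one of the three replicates; inactive = the rest.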"}
{"molecule": "COC(=O)N(c1ccc(OC)cc1)P1(=S)OCCC(C)O1", "note": "(stereo unspecified)", "values": [{"measurement": "inhibition", "result": -3.68, "unit": "%"}]}
